# “And” between values parts separate entries of the source, which are not always exact repeats. Equal values may be shown once. The campaign covered roughly 6,400 compounds. About 610 (9.5%) were called active. The sample holds actives, similar compounds and a random draw of the others, so the mix is not that of the screen. Cut-off read from the data, not from the text of the source: active = activity change below about -70%; inconclusive = no clear call, values can overlap the other calls; inactive = above that. Some structures have more than one record in an assay (separate samples or runs), and their calls can disagree.
# Assay: T. gondii ME49Luc in HeLa cells, luciferase assay, 72 h, no IFN-y (AID 1259421)
# Settings: stronger effect = lower value, concentration not given here
row,Compound,"activity change, negative = inhibition"
1,CCOc1nc2cccc(C(=O)OC(C)OC(=O)OC3CCCCC3)c2n1Cc1ccc(-c2ccccc2-c2nn[nH]n2)cc1 (centres undefined),26.2% (inactive) and -2.58% (inactive)
2,CC(C)CN(C[C@@H](OP(=O)(O)O)[C@H](Cc1ccccc1)NC(=O)O[C@H]1CCOC1)S(=O)(=O)c1ccc(N)cc1,-5.19% (inactive)
3,C[C@]12CCc3occc3C1CC[C@@]13C[C@@H](CCC12)[C@@](O)(CO)C3 (some centres undefined),-13.6% (inactive)
4,Nc1nc(=O)n([C@H]2C[C@@H](O)[C@@H](CO)O2)cc1Cl,7.28% (inactive)
5,CN(C)CC[C@H](CSc1ccccc1)Nc1ccc(S(=O)(=O)NC(=O)c2ccc(N3CCN(Cc4ccccc4-c4ccc(Cl)cc4)CC3)cc2)cc1[N+](=O)[O-],-28.3% (inactive)
6,CN=C(NC#N)NCCSCc1csc(N=C(N)N)n1,21.3% (inactive) and 9.18% (inactive)
7,Nc1nc(Nc2ccccc2)nc2c1ncn2C1OC(CO)C(O)C1O (centres undefined),3.98% (inactive)
8,CN(C)C/C=C/C(=O)Nc1cc2c(Nc3ccc(F)c(Cl)c3)ncnc2cc1O[C@H]1CCOC1,-87.8% (active)
9,CN(C)c1nc(N)c(C(=O)Nc2cccnc2)nc1Cl,157% (inactive) and 219% (inactive)
10,Cc1[nH]c(/C=C2\C(=O)Nc3ccc(S(=O)(=O)Cc4c(Cl)cccc4Cl)cc32)c(C)c1C(=O)N1CCC[C@@H]1CN1CCCC1,-78.2% (active) and -84% (active) and -67.3% (inactive)
11,CC[C@H](NC(C)C)[C@H](O)c1ccc(O)c2[nH]c(=O)ccc12,3.71% (inactive)
12,CCC1(C)OC(=O)N(C)C1=O (centres undefined),-5.39% (inactive)
13,Cc1nnsc1C(=O)Nc1ccc(-n2nc(C(F)(F)F)cc2C(F)(F)F)cc1,-80% (active)
14,CC[C@@H](C)Nc1cc(C(=O)NC2CC3CCC(C2)N3c2ccc(C(=O)C3CC3)cn2)c(C)cc1C(N)=O (some centres undefined),-89.6% (active)
15,Cc1oc(=O)oc1CN1CCN(c2cc3c(cc2F)c(=O)c(C(=O)O)c2n3C(C)S2)CC1 (centres undefined),19.8% (inactive)
16,Nc1ncnc2c1ncn2CCOCP(=O)(O)O,5.36% (inactive)
17,C#C[C@]1(O)CC[C@H]2[C@@H]3CCC4=CC(=O)CC[C@@H]4C3CC[C@@]21CC (some centres undefined),-83.6% (active)
18,C/C=N/N(C)C=O,3.01% (inactive)
19,Cc1cccc(Nc2nc(-c3ccncc3)cs2)c1,107% (inactive)
20,Nc1nc(=S)c2[nH]cnc2[nH]1,-77.5% (active)
21,COc1cc2c(cc1OC)C(=O)OC2,-0.409% (inactive)
22,COc1nccc(-c2c(-c3ccc(F)cc3)ncn2C2CCNCC2)n1,-64.9% (inactive)
23,O=C(O)c1ccc(-c2ccc3cc(O)c(C45CC6CC(CC(C6)C4)C5)cc3c2)cc1,-2.82% (inactive)

row,Compound,"activity change, negative = inhibition"
1,Cc1cc(-c2cc(OC(=O)c3ccccc3)ccc2Cl)cc2nnc(Nc3ccc(OCCN4CCCC4)cc3)nc12,7.81% (inactive)
2,Nc1ncnc2c1ncn2[C@H]1CC[C@@H](CO)O1,1.09% (inactive)
3,COc1ccc(/C=C/c2cc(O)cc(O[C@@H]3O[C@H](CO)[C@@H](O)[C@H](O)[C@H]3O)c2)cc1,12.1% (inactive)
4,CS(=O)c1ccc(-c2nc(-c3ccc(F)cc3)c(-c3ccncc3)[nH]2)cc1 (centres undefined),-85.1% (active) and -89.6% (active)
5,Cn1c(=O)c2c(ncn2CCOC(=O)C(C)(C)Oc2ccc(Cl)cc2)n(C)c1=O,7.49% (inactive)
6,O=C(O)c1ccc(-n2nc(-c3ccccc3O)nc2-c2ccccc2O)cc1,-30% (inactive)
7,COc1ccccc1N1CCN(CCCCNC(=O)c2ccc(-c3ccc(C(C)=O)cc3)cc2)CC1,7.26% (inactive)
8,CC1(C)CC(=O)C(C2C3=C(CC(C)(C)CC3=O)Oc3ccccc32)C(=O)C1 (centres undefined),4.42% (inactive) and -1.95% (inactive)
9,O=C(O)CCc1c(C(=O)O)[nH]c2cc(Cl)cc(Cl)c12,12.5% (inactive)
10,COc1cc(OC)c2c(=O)cc(-c3ccccc3)oc2c1,147% (inactive)
11,Nc1nc(Cl)nc2c1ncn2C1OC(CO)C(O)C1F (centres undefined),-87.6% (active)
12,Cc1ccc2c(c1)C(=O)[C@]1(O)CCN(c3ccccc3)C1=N2,7.51% (inactive)
13,Cc1ccc(OCC(O)C(C)NC(C)C)c2c1CCC2 (centres undefined),14.3% (inactive)
14,C[C@@]1(c2nc3c(C(N)=O)cccc3[nH]2)CCCN1,0.526% (inactive)
15,Cc1oc(=O)oc1COC(=O)C1=C([C@H]2CCCO2)S[C@@H]2[C@@H]([C@@H](C)O)C(=O)N12,16.9% (inactive)
16,COC(=O)C1=C(C)NC(C)=C(C(=O)OCCCN2CCC(c3ccccc3)(c3ccccc3)CC2)[C@@H]1c1cccc([N+](=O)[O-])c1,-76.4% (active) and -90.4% (active)
17,COc1ccc(NS(=O)(=O)c2ccc(N=Nc3ccc(O)c(C(=O)O)c3)cc2)nn1,5.08% (inactive)
18,CCOC(=O)[C@H](CCc1ccccc1)N[C@H]1CCCN2CCC[C@H](C(=O)O)N2C1=O,-4.74% (inactive)
19,COC[C@H](NC(=O)c1cnc(C)s1)C(=O)N[C@@H](COC)C(=O)N[C@@H](Cc1ccccc1)C(=O)C1(C)CO1 (some centres undefined),-88.8% (active)
20,CCc1cnc(N2CCC(c3nc(COc4ccc(-n5cnnn5)cc4)cs3)CC2)nc1,-26.5% (inactive)
21,c1cnc2cc3c(cc2n1)C1CNCC3C1,5.57% (inactive)
22,O=C1Cc2c([nH]c3ccc([N+](=O)[O-])cc23)-c2ccccc2N1,-78% (active)
23,O=C1CCC[C@@H]2[C@@H]3CCC[N+]4([O-])CCC[C@H](CN12)[C@@H]34 (some centres undefined),-1.57% (inactive)

row,Compound,"activity change, negative = inhibition"
1,O=C(CS(=O)Cc1ccco1)NC/C=C\COc1cc(CN2CCCCC2)ccn1 (centres undefined),8.76% (inactive)
2,O=C(NCC(=O)N1CC[C@H](NC2CCC(O)(c3ccc(-c4ncccn4)cn3)CC2)C1)c1cccc(C(F)(F)F)c1 (some centres undefined),13.2% (inactive)
3,COc1ccc2c(c1OC)C(=O)O[C@@H]2C1c2c(cc3c(c2OC)OCO3)CCN1C (some centres undefined),8.49% (inactive)
4,Cc1ccc(S(=O)(=O)Nc2nc3ccccc3nc2Nc2ccc3nsnc3c2)cc1,1.14% (inactive)
5,O=C(O)CCC/C=C\C[C@@H]1[C@@H](/C=C/[C@@H](O)COc2cccc(Cl)c2)[C@H](O)C[C@@H]1O,11.1% (inactive) and 5.18% (inactive) and 11% (inactive)
6,C[C@]12C=CC(=O)C=C1CCC1C3C[C@@H](O)[C@](O)(C(=O)CO)[C@@]3(C)C[C@H](O)[C@@]12F (some centres undefined),-10.6% (inactive)
7,Fc1cccc(/C=N/N=C/c2cccc(F)c2)c1,8.5% (inactive) and 8.55% (inactive)
8,C=CC(=O)Nc1cc2c(Nc3ccc(F)c(Cl)c3)ncnc2cc1OCCCN1CCOCC1,-41.3% (inactive)
9,C[C@]12OC(C[C@]1(O)CO)n1c3ccccc3c3c4c(c5c6ccccc6n2c5c31)CNC4=O,-87.7% (active)
10,CC[C@H](C)[C@@H]([C@@H](CC(=O)N1CCC[C@H]1[C@H](OC)[C@@H](C)C(=O)N[C@@H](Cc1ccccc1)c1nccs1)OC)N(C)C(=O)[C@@H](NC(=O)[C@H](C(C)C)N(C)C)C(C)C,-85.6% (active)
11,Cc1cc(CC(C)CC(C)(C)C)n(O)c(=O)c1 (centres undefined),-84.1% (active)
12,Oc1ccc(-c2nc3cc(O)cc(Br)c3o2)cc1,-55.9% (inactive)
13,Cc1cc(C2CCCCC2)n(O)c(=O)c1,-76.5% (active) and -74.6% (active) and -92.8% (active)
14,CCS(=O)(=O)Nc1ccc2[nH]c(O)c(C(=Nc3ccc(CN4CCCCC4)cc3)c3ccccc3)c2c1,-88% (active)
15,O=C(O)c1ccc(NC2OC(CO)C(O)C(O)C2O)cc1 (centres undefined),4.39% (inactive)
16,CON(C)C(=O)N1N=C(c2cc(F)ccc2F)S[C@@]1(CCCN)c1ccccc1,-53.7% (inactive)
17,CN1CCN(c2nc(C3=C(c4c[nH]c5ccccc45)C(=O)NC3=O)c3ccccc3n2)CC1,-9.55% (inactive)
18,CC(=O)SCCC(=O)N1C(C)CCCC1C(=O)O (centres undefined),20.2% (inactive)
19,CC/C(=C(/c1ccccc1)c1ccc(OCCN(C)C)cc1)c1ccccc1,-72.4% (active)
20,CC(=O)C(C#N)C(=O)Nc1cc(Br)ccc1Br (centres undefined),-2.2% (inactive) and 12.8% (inactive)
21,COc1cccc(/C=N/N=C/c2cccc(OC)c2)c1,6.04% (inactive)
22,NC(=O)c1ccc(I)c([N+](=O)[O-])c1,13.7% (inactive)
23,CC(=O)NS(=O)(=O)c1ccc(NC(=O)c2ccccc2C(=O)O)cc1,1.07% (inactive)

# From PubChem BioAssay AID1259421 (Broad Institute, 2018)
